# Laboratory results reported in the supplement of paper PMC11417369.
# Over roughly 25,000 sequences, “ln(normalized median fluorescence intensity)” has its median near 6.7; the highest 2% begin near 10. What follows is part of a selection rich in the highest values, with near analogues and random picks from the rest.
# Test system: PfHDP1 homeodomain (GST-tagged)
# Test: gcPBM binding intensity (ln(normalized median fluorescence intensity)); higher = stronger DNA binding
# In short: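 Binding intensity is defined as the maximum Masliner-normalised natural-log median intensity across replicate spots for either probe orientation. It was measured on an Agilent 4 × 180k array of primer-extended double-stranded 36-bp intergenic genomic probes and negative controls, to which GST-tagged P. falciparum DNA-binding domains made in E. coli were applied for 1 h in 1× PBS with 1% milk, 0.2 mg/ml BSA, 0.5% salmon testes DNA and 0.03% Triton X-100. Detection was by Alexa488 anti-GST antibody and scanning at 488 nm.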
row,Sequence,gcPBM binding intensity (ln)
1,TTTTTAATATATTAGGTGCACAATAATACACTTTAT,10.3
2,AAAAAAAAAAAGCACACACACATATGAGTATATATA [CACACA_site4683],6.91
3,AGTGCATAATATTTATGTACGTATCACATATATTTT [XGTACX_site5166],10.7
4,TTTTATATAAATATCACACACACACGCATGTTTTAA [CACACA_site6187],6.71
5,CTTAAAAACAAAAATGCACACATAATAAGCATATGT [CACACA_site9149],9.58
6,CTTAAATTTTTAAATACACACATACACCCATACACA [CACACA_site4461],7.25
7,ACTATATATATAAGTGCATGTTCATTATACCTAAAG [TGCATGCA_site696],7.49
8,GTTGCACAATGTTACACACACAATATATATCGTTAA [CACACA_site1275],9.41
9,TTTATATATATTTATACACACAAACATAATACTACT [CACACA_site5161],6.86
10,TATAAATGTATACAAGTGCATATTATTCACACATAA,8.59
11,AAACGAGAACATAATAAATACATAAATAAATAAATA [GTGCAC_negctrl_site433],6.43
12,CTTTTATTGCTCTATATGCACACCTTAATTCTTCAT [CACACA_site2195],10.5
13,ATAACATTCTATGTTGCACACAAAGAGAAAAATTTA [CACACA_site9322],9.12
14,TCATACAATATTAAATGTACATATATATATATATAT [XGTACX_site8828],9.25
15,AATATAAATATTAAAACACACATAAAAAGATTATTA [CACACA_site1764],6.29
16,AACTCATAGGAGTGTGCACACAAAAAATTAAAAAAA [CACACA_site8996],11
17,TTTATTGCTCTATATGCACACCTTAATTCTTCATTT [CACACA_site8682],11.1
18,TTTTGAATATTTGGTCGTACGTAAAAATAGATAATT [XGTACX_site5755],6.75
19,TTTGATGGTACACGTACACACCTTGCAAATATTTTT [CACACA_site4645],7.13
20,GTTCTTTCAAATTATACACACCAAAAAAAAAAAAAA [CACACA_site5660],6.62
21,ATTTTAAAAAGGATAGTGCAAATGTTAAAATAGGAC,9.91
22,TGTTGTAAATTAAAGACATGCACGTGAGAAAATATA [TGCATGCA_site285],11
23,TTTTATTCCTTCTTTGCACACGTTTAAAAATATATA [CACACA_site2899],10.3
24,AAAAGAAAAAAAAAAAAAAAAAAAATTAAAATATAA [CACACA_negctrl_site17],5.65
25,CAATTTATTATATATGTGCACATATAATTTTACAAA,10.4
26,TTTTTTTAAATTATATGTACATAATTTTAATTTTAT [XGTACX_site5086],6.43
